Screening results: PubChem, Sanford-Burnham Center for Chemical Genomics
KKLEB cytotox – reduces viability of KKLEB cystic fibrosis airway cells. KKLEB CF airway cells viability, ATPlite luminescence, overnight; hits give low values; cells stimulated with P. aeruginosa culture filtrate. activity change (cytotoxicity), % at 5 µM. actives 0.36% (n = 360,000). AID 602141;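 active means corrected activity change at or below -50% at 5 µM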
TROY signal inh – blocks TROY-dependent signaling in reporter cells; Q293 LMP1-TROYcd NF-kB luciferase reporter, 4 h; inhibition, % at 10 µM; actives 0.98% (n = 360,000); AID 1347056;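 active means compounds whose plate-normalised and pattern-corrected inhibition of the luciferase reporter signal at the single screening dose is 50% or more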
TWEAK Fn14 block – inhibitors of TWEAK-Fn14 interaction signaling; TWEAK-stimulated Fn14 reporter cells, luciferase luminescence, 8 h; actives 2% (n = 360,000); inhibition, % at 10 µM; AID 1159606; in the data active means inhibition above about 50%
Peg3 prom inh – Peg3 promoter activity inhibition. HeLa PEG-Prom luciferase reporter, luminescence, overnight. inhibition, % at 20 µM. actives 1.7% (n = 360,000). AID 588405;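 active means inhibition of at least 50% at 20 µM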
CF NFkB inh – inhibitors of cystic fibrosis induced NF-kB. KKLEB NF-kB-GFP reporter, PAF-induced, GFP fluorescence overnight. inhibition, % at 5 µM. actives 0.86% (n = 360,000). AID 588850;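 active means at least 50% inhibition at 5 µM, scaled per plate between neutral and stimulator controls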;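 further: PAF is a Pseudomonas aeruginosa culture filtrate used as stimulus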
HIF-2a inh – HIF-2a inhibition; inhibition, % at 18.8 µM; 786-0 RCC cells HIF-2a reporter, luciferase luminescence, overnight; actives 0.72% (n = 360,000);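 active means inhibition of the luminescence signal of 40% or more relative to plate controls, in a single-dose primary screen at 18.75 µM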
CF NFkB conf – CF NF-kB inhibition confirmation, single concentration; shares compounds with CF NFkB inh; KKLEB CF airway cells, PAF-induced NF-kB-GFP fluorescence, overnight; inhibition, % at 5 µM; actives 64% (n = 1,300); in the data active means inhibition above about 40%;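 further: stimulus PAF is a Pseudomonas aeruginosa filtrate and not platelet activating factor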
Mdm2-MdmX confirm – confirmation of inhibitors of human Mdm2/MdmX interaction, set 2 | actives 99% (n = 740) | shares compounds with HIF-2a inh | inhibition, % at 8 µM | SaOS-2 split-luciferase Mdm2/MdmX complementation, luminescence;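 active means mean inhibition of the luminescence signal across two replicates at or above 26 percent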
HIF-2a inh conf – confirmation of HIF-2a inhibitors; shares compounds with HIF-2a inh; 786-0 RCC cells, HIF-2a luciferase reporter luminescence, overnight; actives 56% (n = 1,800); inhibition, % at 18.8 µM;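 active means mean inhibition across four replicates of at least 40 percent at the single tested concentration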
HIF-1a cs – counter-screen for HIF-2a inhibitors: HIF-1a inhibition in MiaPaCa-2 cells | shares compounds with HIF-2a inh | MiaPaCa-2 HIF-1a luciferase reporter, desferoxamine, overnight | inhibition, % at 18.8 µM | actives 72% (n = 1,800) | AID 651589;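 active means mean inhibition of the reporter signal across four replicates at the single tested dose of 50% or more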
Numbers stand for hits; . = inactive; / = no result given. The list is not random: actives were taken first. Their share in the collection is about 4%.

SMILES	KKLEB cytotox	TROY signal inh	TWEAK Fn14 block	Peg3 prom inh	CF NFkB inh	HIF-2a inh	Mdm2-MdmX confirm	HIF-2a inh conf	HIF-1a cs	others
O=C(Nc1ccc2nc3n(c(=O)c2c1)CCCCC3)c1c(F)ccc([N+](=O)[O-])c1F	-87	86	106	108	87	88	103	98	96
COc1ccc2cc3c(N)nn(C(=O)c4ccccc4Cl)c3nc2c1	.	.	82	.	77	43	99	.	94
Fc1cccc(Cc2c(-c3cccc(Cl)c3)nc3ccc(Cl)cn23)c1	.	.	.	.	.	.	/	/	/
COc1ccc(/C=C/c2nc3ccccc3c(=O)o2)cc1	.	83	97	.	.	43	/	.	89
COC(=O)C1=C(C(=O)OC)[C@@H]2N(Cc3ccccc3)c3ccccc3[C@@]23C[C@@H](C(=O)OC)N(C(=O)c2ccc(Br)cc2)C3=N1	.	.	54	84	69	.	98	/	/	CF NFkB conf=78
COc1cc(/C=C/c2cc(C(F)(F)F)[nH]c(=O)n2)cc(OC)c1OC	.	.	.	.	.	40	/	.	.
CC[C@@]1(O)C(=O)OCc2c1cc1n(c2=O)Cc2cc3c(N)cccc3nc2-1	.	63	70	72	76	.	100	/	/
COc1cc(/C=C/C(=O)c2ccc(O)cc2)ccc1OCC#N	.	.	71	97	65	51	/	.	100	CF NFkB conf=.
COc1ccc(/C=C\C(=O)c2c(O)ccc3c(C)cc(=O)oc23)cc1OC	.	.	.	.	.	55	/	.	85
CCOC(=O)c1c2c(n(C)c1C)C(=O)C(=O)c1ccc(Br)cc1-2	-78	.	87	101	97	.	97	/	/
COC(=O)[C@@]1(Cc2ccccc2)[C@H]2C(=O)N(Cc3ccccc3)C(=O)[C@H]2[C@H]2CN=C(SCc3ccc(Cl)cc3)N21	.	.	.	.	.	.	103	/	/
Cc1ccc(NC(=O)c2nc(S(=O)(=O)Cc3ccccc3)ncc2Cl)cc1	-100	80	67	100	92	95	102	98	96
COc1cc(OC)c2c(-c3cccc(-c4ccc(OC)c(F)c4)c3)cc(=O)oc2c1	.	.	.	.	.	.	/	/	/
CC1(C)CC(Cc2ccc(C(F)(F)F)cn2)N(C(=O)OC(C)(C)C)C1 (stereo not given)	/	/	/	/	/	.	/	/	/
Cc1ccc(C)c(-n2nnnc2Sc2nnnn2-c2ccccc2)c1	-68	53	101	96	92	.	103	/	/
COc1ccc(S(=O)(=O)N(C(=O)C(C)C)c2ccc3oc(=O)sc3c2)cc1	.	.	.	.	.	.	/	/	/
CN(C)CCCNc1c2c(nc3ccccc13)CCC2	.	.	.	.	.	.	/	/	/
C=CCN1c2ccccc2[C@]23C[C@@H](C(=O)OC)N(C(=O)c4ccc(Br)cc4)C2=NC(C(=O)OC)=C(C(=O)OC)[C@H]13	.	.	61	74	71	.	96	/	/	CF NFkB conf=58
CCCCn1c(N)c(N(CCOC)C(=O)c2cc(C)oc2C)c(=O)[nH]c1=O	.	.	.	.	.	.	/	/	/
CCN1CCC[C@H]1CNCCCn1cnc2c(SC)ncnc21	.	.	.	.	.	.	/	/	/
CCOc1ccc(NC(=O)COC(=O)c2cc(C)oc2C)cc1	.	.	.	.	.	.	/	/	/
O=C1OCCC1Sc1nc2cc(Cl)ccc2n1Cc1ccccc1 (stereo not given)	.	.	.	.	.	51	/	.	.
Nc1c(C(=O)NCCN2CCOCC2)c2nc3ccccc3nc2n1CCc1ccccc1F	.	.	.	.	.	.	/	/	/
O=S1(=O)CCC(NC(=S)SCCOc2ccccc2)C1 (stereo not given)	.	.	70	.	58	50	/	48	67	CF NFkB conf=86
CC(=O)Nc1ccc(Nc2nc(-c3sc(NC(C)=O)nc3C)cs2)cc1	.	.	.	.	67	68	/	66	91	CF NFkB conf=87
SMILES	KKLEB cytotox	TROY signal inh	TWEAK Fn14 block	Peg3 prom inh	CF NFkB inh	HIF-2a inh	Mdm2-MdmX confirm	HIF-2a inh conf	HIF-1a cs	others
CC1CCC/C=C/C(=O)c2c(O)cc(O)cc2CC(=O)O1 (stereo not given)	.	.	94	106	82	91	103	80	102	CF NFkB conf=.
O=C(CCCN1C(=O)/C(=C/c2ccccc2)SC1=S)Nc1cccc(O)c1	.	.	.	78	.	73	103	/	/
CCOc1ccc2nc(C)cc(Nc3cccc([N+](=O)[O-])c3)c2c1	.	.	.	92	.	63	103	.	101
CC1(C(=O)Nc2cnc3ccccc3c2)CCN1C(=O)CC(c1ccccc1)c1ccccc1 (stereo not given)	.	.	.	.	.	.	/	/	/
C[C@H](NC(=O)[C@@H]1CCCN1C(=O)[C@@H]1CCCN1C(=O)c1cccc(Cl)c1)c1ccccc1	/	.	.	/	/	.	/	/	/
CCCc1c(C(=O)N/N=C/c2ccco2)nnn1-c1nonc1N	.	.	.	.	.	.	/	/	/
Cc1cc(C=C2C(=O)c3ccccc3C2=O)c(C)n1-c1cccc(C(=O)O)c1	.	.	.	.	.	.	/	/	/
CN(C)CCCN(C(=O)CCS(=O)(=O)c1ccccc1)c1nc2cc3c(cc2s1)OCO3	.	56	69	107	96	62	/	.	102	CF NFkB conf=104
CC1(C)CC(=O)C2=C(C1)OC1=C(C(=O)CC(C)(C)C1)C2c1ccc(O)cc1O	-54	82	104	108	97	93	103	97	106
Nc1ccc(/C=C/C(=O)c2ccco2)cc1	.	.	.	.	.	.	/	/	/
COc1ccc2c(c1)C(=O)N(c1ccccc1OC)C(=O)C2(C)C	.	.	.	.	.	.	/	/	/
C[C@H](CO)N1C[C@H](C)[C@@H](CN(C)Cc2ccc(Cl)c(Cl)c2)OCc2cnnn2CCCC1=O	.	.	.	.	.	.	/	/	/
CCOC(=O)[C@]12CCC=C1N(CCC1=CCCCC1)C(=O)[C@H](CC(=O)NCCCCc1ccccc1)C2	/	.	.	/	/	.	/	/	/
CCN(CC(=O)Nc1c(F)cccc1F)C(=O)c1cc(S(=O)(=O)N(CC)CC)ccc1N1CCCCC1	.	.	.	.	.	48	/	.	.
COC(=O)[C@@]12C[C@@H](CC(=O)NCc3ccc(C)o3)C(=O)N(Cc3ccccc3)C1=CCC(C)(C)C2	/	/	/	/	/	.	/	/	/
CCN(c1ccccc1)S(=O)(=O)c1cccc(C(=O)NCc2ccncc2)c1	.	.	.	.	.	.	/	/	/
